Reference: PubChem BioAssay AID1159580 (chemical genetic matrix, 2015)
The whole screen tested about 5,500 compounds, of which about 2,000 (36%) were called active. Another 18% or so got no clear call; they are omitted. Cut-off read from the data, not from the text of the source: active = normalized growth mostly below about 0.91 (no sharp cut-off); inconclusive = no clear call, values can overlap the other calls; inactive = mostly above about 0.92. This is one part of the list.

Assay: chemical genetic growth profiling, strain panel (AID 1159580);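 note: tested at 20 µM; growth read once vehicle control cultures reached saturation at 30 °C; 1 = growth at the plate median or of vehicle wells; lower values mean less growth of the strain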
Details: S. cerevisiae deletion strains, growth OD
[1] = locus YJL095W, strain BCK1, active compounds read low

Measured: normalized growth

C[C@]12C=CC(=O)C=C1CCC1C2[C@@H](O)C[C@@]2(C)C1CC[C@]2(O)C(=O)COC(=O)CCC(=O)O (stereo partly specified)
inactive: locus YHR030C, strain SLT2, active compounds read low 0.969 | locus YHR079C, strain IRE1, active compounds read low 0.968 | [1] 1 | locus YJR066W, strain TOR1, active compounds read low 0.931 | locus YLR113W, strain HOG1, active compounds read low 1 | locus YNL183C, strain NPR1, active compounds read low 0.931 | locus YOR231W, strain MKK1, active compounds read low 0.979 | locus YPL256C, strain CLN2, active compounds read low 0.963

CC(C1OC(C)(C)C(O)C1O)[C@@H]1CC[C@]2(C)C3=CCC4C(C)(C)C(=O)CC[C@]4(C)C3CC[C@@]12C (stereo partly specified)
active: locus YLR320W, strain mms22, active compounds read low 0.877 | locus YLR418C, strain cdc73, active compounds read low 0.79 | locus YNL071W, strain lat1, active compounds read low 0.906 | locus YNL233W, strain BNI4, active compounds read low 0.867 | locus YOR184W, strain ser1, active compounds read low 0.868
inactive: locus YAL013W, strain DEP1, active compounds read low 0.979 | locus YAL021C, strain ccr4, active compounds read low 1.02 | locus YAL026C, strain drs2, active compounds read low 0.987 | locus YAL030W, strain snc1, active compounds read low 1 | locus YBL061C, strain skt5, active compounds read low 0.978 | locus YBR009C, strain hhf1, active compounds read low 0.946 | locus YBR021W, strain FUR4, active compounds read low 1.06 | locus YBR023C, strain chs3, active compounds read low 0.985 | locus YBR171W, strain sec66, active compounds read low 0.985 | locus YBR229C, strain ROT2, active compounds read low 1.02 | locus YBR231C, strain swc5, active compounds read low 0.971 | locus YBR279W, strain paf1, active compounds read low 0.995 | locus YCL011C, strain gbp2, active compounds read low 0.981 | locus YCL016C, strain dcc1, active compounds read low 0.989 | locus YCL029C, strain bik1, active compounds read low 1.01 | locus YCL061C, strain MRC1, active compounds read low 0.995 | locus YCL069W, strain vba3, active compounds read low 0.994 | locus YCR088W, strain abp1, active compounds read low 1 | locus YDL005C, strain med2, active compounds read low 0.968 | locus YDL035C, strain GPR1, active compounds read low 0.931 | locus YDL040C, strain nat1, active compounds read low 0.976 | locus YDL074C, strain BRE1, active compounds read low 0.845 | locus YDL101C, strain DUN1, active compounds read low 0.989 | locus YDL134C, strain PPH21, active compounds read low 0.951 | locus YDL192W, strain arf1, active compounds read low 0.983 | locus YDR001C, strain nth1, active compounds read low 0.999 | locus YDR069C, strain doa4, active compounds read low 0.985 | locus YDR101C, strain arx1, active compounds read low 0.973 | locus YDR137W, strain rgp1, active compounds read low 1.02 | locus YDR159W, strain sac3, active compounds read low 0.898 | locus YDR162C, strain NBP2, active compounds read low 0.958 | locus YDR195W, strain ref2 1.05 | locus YDR297W, strain sur2, active compounds read low 0.981 | locus YDR318W, strain mcm21, active compounds read low 1 | locus YDR334W, strain swr1, active compounds read low 0.987 | locus YDR335W, strain msn5, active compounds read low 0.999 | locus YDR388W, active compounds read low 1.03 | locus YDR392W, strain spt3, active compounds read low 0.838 | locus YDR502C, strain sam2, active compounds read low 0.989 | locus YEL003W, strain gim4, active compounds read low 0.937 | locus YEL037C, strain rad23, active compounds read low 0.983 | locus YEL061C, strain CIN8 (second series), active compounds read low 0.99 | locus YER015W, strain faa2, active compounds read low 0.992 | locus YER016W, strain bim1, active compounds read low 0.99 | locus YER110C, active compounds read low 1.03 | locus YER111C, strain swi4, active compounds read low 0.999 | locus YER155C, strain BEM2 (second series), active compounds read low 0.924 | locus YER155C, strain BEM2, active compounds read low 1.07 | locus YER167W, strain BCK2, active compounds read low 1.01 | locus YFR010W, strain ubp6, active compounds read low 0.973 | locus YGL078C, strain dbp3, active compounds read low 1.03 | locus YGL086W, strain mad1, active compounds read low 1.03 | locus YGL167C, strain pmr1, active compounds read low 0.977 | locus YGL173C, strain kem1, active compounds read low 0.976 | locus YGL227W, strain vid30, active compounds read low 0.99 | locus YGL240W, strain doc1, active compounds read low 0.896 | locus YGL248W, strain PDE1, active compounds read low 0.97 | locus YGL253W, strain hxk2, active compounds read low 0.922 | locus YGR078C, strain PAC10, active compounds read low 0.91 | locus YGR135W, strain pre9, active compounds read low 1.01 | locus YGR252W, strain gcn5, active compounds read low 0.77 | locus YHR013C, strain ard1, active compounds read low 0.966 | locus YHR027C, strain rpn1, active compounds read low 1.02 | locus YHR079C, strain IRE1 (second series), active compounds read low 1.03 | locus YHR094C, strain hxt1, active compounds read low 1.03 | locus YHR129C, strain ARP1, active compounds read low 1 | locus YHR142W, strain chs7, active compounds read low 0.919 | locus YHR200W, strain rpn10, active compounds read low 1.01 | locus YIL066C, strain RNR3, active compounds read low 0.887 | locus YIL073C, strain SPO22, active compounds read low 0.99 | locus YIL125W, strain kgd1, active compounds read low 1.03 | locus YIR030C, strain dcg1, active compounds read low 1.04 | locus YJL092W, strain hpr5, active compounds read low 1 | locus YJL095W, strain BCK1 (second series), active compounds read low 1 | [1] 0.904 | locus YJL115W, strain asf1, active compounds read low 0.985 | locus YJL129C, strain trk1, active compounds read low 0.949 | locus YJL134W, strain LCB3, active compounds read low 1.04 | locus YJL154C, strain vps35, active compounds read low 1.01 | locus YJL164C, strain tpk1, active compounds read low 0.983 | locus YJL166W, strain qcr8, active compounds read low 0.917 | locus YJL168C, strain set2, active compounds read low 1.03 | locus YJL187C, strain SWE1 (second series), active compounds read low 0.958 | locus YJL187C, strain SWE1, active compounds read low 0.999 | locus YKL068W, active compounds read low 1.02 | locus YKL085W, strain MDH1 (second series), active compounds read low 1.05 | locus YKL085W, strain MDH1, active compounds read low 1.05 | locus YKL160W, strain elf1, active compounds read low 0.972 | locus YKL190W, strain CNB1, active compounds read low 1.03 | locus YKR001C, strain vps1, active compounds read low 1.01 | locus YKR026C, strain gcn3, active compounds read low 0.996 | locus YKR091W, strain srl3, active compounds read low 0.995 | locus YLL001W, strain dnm1, active compounds read low 1 | locus YLL026W, active compounds read low 0.997 | locus YLL041C, strain sdh2, active compounds read low 0.992 | locus YLR027C, strain aat2, active compounds read low 0.973 | locus YLR039C, strain RIC1, active compounds read low 1.06 | locus YLR058C, strain SHM2, active compounds read low 0.987 | locus YLR102C, strain apc9, active compounds read low 1.03 | locus YLR221C, strain rsa3, active compounds read low 0.936 | locus YLR258W, strain gsy2, active compounds read low 0.983 | locus YLR262C, strain YPT6 (second series), active compounds read low 0.979 | locus YLR262C, strain YPT6, active compounds read low 1.06 | locus YLR268W, strain sec22, active compounds read low 0.94 | locus YLR342W, strain FKS1, active compounds read low 0.923 | locus YLR357W, strain rsc2, active compounds read low 0.947 | locus YLR370C, strain arc18, active compounds read low 0.988 | locus YLR371W, strain rom2, active compounds read low 1.03 | locus YLR384C, strain iki3, active compounds read low 0.991 | locus YML016C, strain PPZ1, active compounds read low 1.03 | locus YML032C, strain rad52, active compounds read low 0.956 | locus YML120C, strain ndi1, active compounds read low 0.995 | locus YML124C, strain tub3, active compounds read low 1.04 | locus YMR058W, strain fet3, active compounds read low 0.978 | locus YMR078C, strain ctf18, active compounds read low 1.02 | locus YMR125W, strain sto1, active compounds read low 1.01 | locus YMR129W, active compounds read low 0.996 | locus YMR205C, strain PFK2, active compounds read low 0.95 | locus YMR223W, strain ubp8, active compounds read low 0.987 | locus YMR231W, strain pep5, active compounds read low 0.949 | locus YMR307W, strain GAS1, active compounds read low 0.775 | locus YNL067W, strain RPL9B, active compounds read low 0.999 | locus YNL153C, strain GIM3, active compounds read low 0.97 | locus YNL209W, strain ssb2, active compounds read low 0.995 | locus YNL248C, strain rpa49, active compounds read low 0.973 | locus YNL250W, strain rad50, active compounds read low 1.04 | locus YNL271C, strain bni1, active compounds read low 1.02 | locus YNL298W, strain CLA4, active compounds read low 0.973 | locus YNL307C, strain MCK1, active compounds read low 0.942 | locus YNL322C, strain KRE1 (second series), active compounds read low 0.975 | locus YNL322C, strain KRE1, active compounds read low 1.04 | locus YNR049C, strain mso1, active compounds read low 0.982 | locus YNR052C, strain pop2, active compounds read low 1.01 | locus YOL006C, strain TOP1, active compounds read low 0.88 | locus YOL012C, strain htz1 0.776 | locus YOL147C, strain pex11, active compounds read low 0.999 | locus YOR001W, strain rrp6, active compounds read low 0.97 | locus YOR061W, strain CKA2, active compounds read low 1.01 | locus YOR069W, strain VPS5, active compounds read low 1.03 | locus YOR070C, strain gyp1, active compounds read low 0.997 | locus YOR080W, strain dia2, active compounds read low 0.979 | locus YOR083W, strain WHI5, active compounds read low 0.972 | locus YOR106W, strain vam3, active compounds read low 0.961 | locus YOR136W, strain idh2, active compounds read low 1.01 | locus YOR144C, strain elg1, active compounds read low 1.01 | locus YOR265W, strain rbl2, active compounds read low 0.991 | locus YOR270C, strain vph1, active compounds read low 0.821 | locus YOR290C, strain snf2, active compounds read low 0.942 | locus YOR316C, strain cot1, active compounds read low 1.03 | locus YPL051W, strain arl3, active compounds read low 0.94 | locus YPL078C, strain atp4, active compounds read low 1 | locus YPL106C, strain sse1, active compounds read low 1.08 | locus YPL240C, strain hsp82, active compounds read low 0.991 | locus YPR119W, strain clb2, active compounds read low 1.04 | locus YPR141C, strain kar3, active compounds read low 1.04 | locus YPR163C, strain tif3, active compounds read low 0.965 | locus YPR167C, strain met16, active compounds read low 1.03 | strain wtn01, active compounds read low 0.956
